{
  "source": "PubChem BioAssay AID1347056",
  "about": "(Sanford-Burnham Center for Chemical Genomics, 2019)",
  "note": "Among all 360,000 compounds or so, about 3,600 (1%) were called active. Only a selection was taken, and actives are over-represented in it overall. Unmarked numbers belong to inactive results.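 Rule for the calls: active = compounds whose plate-normalised and pattern-corrected inhibition of the luciferase reporter signal at the single screening dose is 50% or more; inactive = the rest.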",
  "data": [
    {"assay": "inhibitors of TROY-driven NF-kB signaling, primary screen, Q293 LMP1-TROYcd cells, NF-kB luciferase, uHTS (AID 1347056)", "conditions": "Q293 LMP1-TROYcd NF-kB luciferase reporter, 4 h; at 10 µM; active compounds read high", "values": [
      {"smiles": "Cc1ccc(CS(=O)Cc2ccc(C(=O)N3CCOCC3)o2)cc1", "note": "(stereo not given)", "inhibition": "-4.44%"},
      {"smiles": "CCN(CC)CCNC(=O)c1sc2ncn(CC(=O)Nc3ccc(C)c(Cl)c3)c(=O)c2c1C", "inhibition": "6.8%"},
      {"smiles": "Cc1cc(Cl)c(S(=O)(=O)Nc2ccc3c(c2)OCCO3)cc1OCC(N)=O", "inhibition": "77.5% (active)"},
      {"smiles": "COc1ccc(-n2ncc3c(SCC(=O)NNC(C)=O)ncnc32)cc1", "inhibition": "-14.8%"},
      {"smiles": "O=C(O)CC(SCC(=O)Nc1ccc(Br)cc1)C(=O)O", "note": "(stereo not given)", "inhibition": "67.2% (active)"},
      {"smiles": "COc1cccc(NC(=O)N(C)C[C@@H]2Oc3ncc(Br)cc3C(=O)N([C@@H](C)CO)C[C@H]2C)c1", "inhibition": "-0.54%"},
      {"smiles": "O=C(Cc1cccc2ccccc12)NCCC1=CCCCC1", "inhibition": "80.3% (active)"},
      {"smiles": "Cc1cccc(C(=O)OC(C)CN2CCCC2)c1", "note": "(stereo not given)", "inhibition": "17.2%"},
      {"smiles": "COc1ccc2c(c1)C=CC1(O2)N(CCO)c2ccccc2C1(C)C", "note": "(stereo not given)", "inhibition": "74.4% (active)"},
      {"smiles": "COc1ccc(OC)c(C(O)c2nc3ccccc3n2C)c1", "note": "(stereo not given)", "inhibition": "-7.8%"},
      {"smiles": "O=C(NCCS(=O)(=O)NCc1ccc(Cl)cc1)c1ccccc1", "inhibition": "4.3%"},
      {"smiles": "Cn1c(-c2ccc(F)cc2)cc2onc(-c3ccccc3Cl)c2c1=O", "inhibition": "6.78%"},
      {"smiles": "COc1ccc(C(=O)NC2CCCc3c2cnn3-c2cccc(C)c2C)c(OC)n1", "note": "(stereo not given)", "inhibition": "55.4% (active)"},
      {"smiles": "COC(=O)CNc1nc(Cl)nc(N2CCC(C)CC2)n1", "inhibition": "6.46%"},
      {"smiles": "CCCCC(=O)Nc1ccc2c(c1)C(=O)NC2=O", "inhibition": "10.3%"},
      {"smiles": "CC(C)c1ccc(NS(=O)(=O)c2cn(C)c(=O)n(C)c2=O)cc1", "inhibition": "-2.58%"},
      {"smiles": "CN1CCN(c2ccncc2S(=O)(=O)N2CCCC2)CC1", "inhibition": "-13.2%"},
      {"smiles": "Cc1ccc(NC(=O)C2CC(=O)N(c3ccc4c(c3)OCCO4)C2)cc1S(=O)(=O)N1CCCCCC1", "note": "(stereo not given)", "inhibition": "29.1%"},
      {"smiles": "Cc1ncc(CO)c(/C=N/NC(=O)c2cccc(S(=O)(=O)N3CCCC3)c2)c1O", "inhibition": "32.4%"},
      {"smiles": "COc1nc(NC2CCCCC2)nc(N2CCCCCC2)n1", "inhibition": "51.7% (active)"},
      {"smiles": "O=C(CC(O)(C(F)(F)F)C(F)(F)F)Nc1ccc(Cl)c(Cl)c1", "inhibition": "59.2% (active)"},
      {"smiles": "CC(CNc1ccc([N+](=O)[O-])c2cccnc12)Nc1c([N+](=O)[O-])cc(C(F)(F)F)cc1[N+](=O)[O-]", "note": "(stereo not given)", "inhibition": "9.66%"},
      {"smiles": "O=C(OCc1ccccc1F)c1ccc2c(c1)OCCO2", "inhibition": "-79.6%"},
      {"smiles": "CC(C)NC(=O)N1Cc2cc(C(=O)NCC(F)(F)F)nc(-c3cccc(-c4cc5ccccc5o4)c3)c2[C@@H]1CCO", "inhibition": "9.45%"},
      {"smiles": "COc1ccccc1NC(=O)N1CCCC1C(=O)NCc1cccs1", "note": "(stereo not given)", "inhibition": "7.15%"},
      {"smiles": "COc1cccc(CCNC(=O)c2cccc(NC(=O)C3=C(C)OCCS3)c2)c1", "inhibition": "13.6%"},
      {"smiles": "Cc1cc(C)nc(S/C=C/C(=O)c2ccccc2)n1", "inhibition": "54% (active)"},
      {"smiles": "Cc1cc(OC(=O)c2ccc(OC(C)C)cc2)c([N+](=O)[O-])c(=O)[nH]1", "inhibition": "-22.1%"},
      {"smiles": "Cc1ccc(-n2c(SCC(=O)N3CCC(C(=O)O)CC3)nc3ccccc3c2=O)cc1C", "inhibition": "28.8%"},
      {"smiles": "Cc1cccc(/C(N)=N/OC(=O)c2ccccc2Cl)c1", "inhibition": "3.79%"},
      {"smiles": "CC[C@H]1CN2CCc3cc(OC)c(OC)cc3[C@@H]2C[C@@H]1C[C@H]1NCCc2cc(OC)c(OC)cc21", "inhibition": "86% (active)"},
      {"smiles": "N#CC(Cc1cc2ccccc2n1S(=O)(=O)c1ccccc1)OCc1ccccc1", "note": "(stereo not given)", "inhibition": "-2.35%"},
      {"smiles": "N#Cc1c(/N=C/N2CCCC2)oc(-c2ccccc2)c1-c1ccccc1", "inhibition": "51.8% (active)"},
      {"smiles": "Cc1ccnc(NC(=O)c2ccc(Cl)c([N+](=O)[O-])c2)c1", "inhibition": "-25.6%"},
      {"smiles": "O=C1C=CC(=O)N1c1ccc(N2CCCCC2)cc1", "inhibition": "-3%"},
      {"smiles": "COc1cccc(C(=O)N2CCC(n3nccc3NC(=O)C3CCOC3)CC2)c1", "note": "(stereo not given)", "inhibition": "-1.36%"},
      {"smiles": "C=CCN(c1ccccc1C(=O)NCC(=O)OCC)S(=O)(=O)c1ccc(C)cc1", "inhibition": "1.62%"},
      {"smiles": "Cc1ccc(C(O)c2ncc(-c3ccccc3F)[nH]2)cc1F", "note": "(stereo not given)", "inhibition": "-21.9%"},
      {"smiles": "C#CCNC(=O)[C@H](Cc1ccc(C(=O)c2ccccc2)cc1)NC(=O)OC(C)(C)C", "inhibition": "5.88%"},
      {"smiles": "c1c2c(cc3sc(N4CCCCC4)nc13)OCCO2", "inhibition": "72.6% (active)"},
      {"smiles": "COC(=O)Cn1c(=NC(=O)c2cc(OC)c(OC)c(OC)c2)sc2cc(OC)ccc21", "inhibition": "3.88%"},
      {"smiles": "COC(=O)c1sccc1NS(=O)(=O)c1ccc(F)cc1F", "inhibition": "10.6%"},
      {"smiles": "COc1cccc(-c2nnc(NC(=O)c3ccc(S(=O)(=O)N(CC(C)C)CC(C)C)cc3)o2)c1", "inhibition": "12.8%"},
      {"smiles": "CCS(=O)(=O)N1Cc2ccccc2CC1C(=O)Nc1nc2ccc(F)cc2s1", "note": "(stereo not given)", "inhibition": "42.9%"},
      {"smiles": "CC1=C(C)CC(C(=O)NNC(=O)c2csc3c2CCC(C(C)(C)C)C3)C(C(=O)O)C1", "note": "(stereo not given)", "inhibition": "-0.5%"},
      {"smiles": "C/C(=C\\c1ccccc1)C1NC(=O)c2c(sc3c2CCCC3)N1", "note": "(stereo not given)", "inhibition": "67.6% (active)"},
      {"smiles": "CC(NS(=O)(=O)c1ccc(Cl)cc1)C(=O)Nc1ccc2c(c1)OCCO2", "note": "(stereo not given)", "inhibition": "2.15%"},
      {"smiles": "Cc1ccccc1NC(=O)C1CCN(C(=O)NC2CCCCC2)CC1", "inhibition": "-10.7%"},
      {"smiles": "CCOC(=O)N1CCN(Cc2nc3ccc([N+](=O)[O-])cc3c(=O)n2-c2cccc(OC)c2)CC1", "inhibition": "5.96%"},
      {"smiles": "Cc1cccc(C(=O)OC(C)CN2CCN(C)CC2)c1", "note": "(stereo not given)", "inhibition": "58% (active)"},
      {"smiles": "O=C(Cn1cnc2ccccc2c1=O)NCC1COc2ccccc2O1", "note": "(stereo not given)", "inhibition": "-4.41%"},
      {"smiles": "Cc1ccc(S(=O)(=O)N2CCC(C(=O)N[C@@H](C)C(=O)NCc3ccco3)CC2)cc1", "inhibition": "13.7%"},
      {"smiles": "O=C(c1ccc2c(c1)N(Cc1ccc(F)cc1)C(=O)c1ccccc1S2(=O)=O)N1CCN(c2ccccn2)CC1", "inhibition": "11.9%"},
      {"smiles": "Clc1nc(NC2CCCC2)nc(N2CCOCC2)n1", "inhibition": "9.54%"},
      {"smiles": "COc1ccc(/C(N)=N/OC(=O)Cc2ccccc2)cc1", "inhibition": "-56.1%"},
      {"smiles": "CCC(=O)Nc1ccccc1C(=O)N1CCN(Cc2ccccc2)CC1", "inhibition": "12.5%"},
      {"smiles": "COCCNc1ncnc2c1ncn2[C@H]1CN(Cc2ccc(OC)cc2)C[C@@H](CO)O1", "inhibition": "-16.1%"},
      {"smiles": "CN1CCN(S(=O)(=O)c2cccc(C(=O)Nc3sccc3C#N)c2)CC1", "inhibition": "-0.51%"},
      {"smiles": "O=C(Cc1ccccc1)Nc1ccc(NC(=O)c2cccnc2)cc1", "inhibition": "17.2%"},
      {"smiles": "CCC[C@H]1CCCC/C=C\\CCCC(=O)OCCN1C(=O)OC(C)(C)C", "inhibition": "12.2%"},
      {"smiles": "COC(=O)c1cc2c(ccn2C)n1C", "inhibition": "0.05%"},
      {"smiles": "O=C1c2ccccc2C(=O)N1CCC(c1ccccc1)c1ccco1", "note": "(stereo not given)", "inhibition": "-65.2%"},
      {"smiles": "CN(C)CCNC(=O)c1ccc(Cl)c2cc3ccccc3nc12", "inhibition": "51.8% (active)"},
      {"smiles": "CC(C)(C)c1nc2ccccc2c(=O)n1N1C(=O)c2ccccc2C1=O", "inhibition": "12.4%"},
      {"smiles": "CN(C)/C=C(\\C#N)C(=O)c1cccnc1Oc1ccc(F)cc1F", "inhibition": "-7.14%"},
      {"smiles": "COc1ccc(-c2cc3c(c4c2ccn4C)C2CCC3C2)cn1", "note": "(stereo not given)", "inhibition": "8.35%"},
      {"smiles": "c1ccc(-c2cc3c(NCC4COc5ccccc5O4)ncnc3s2)cc1", "note": "(stereo not given)", "inhibition": "59.3% (active)"},
      {"smiles": "O=C(COC(=O)C1CC2CCCC(C1)C2=O)NC(=O)c1ccccc1", "note": "(stereo not given)", "inhibition": "4.06%"},
      {"smiles": "CCOCCCNC(=S)N1CCC(NC(=O)C2CCCCC2)CC1", "inhibition": "10.6%"},
      {"smiles": "Cc1ccc(-c2cc(N)on2)cc1", "inhibition": "-41.2%"},
      {"smiles": "Fc1ccc2[nH]c3c(N4CCSCC4)ncnc3c2c1", "inhibition": "59.8% (active)"},
      {"smiles": "COc1cc(/C(=C/c2ccccc2)c2ccccc2)c2c(c1)oc1ccccc12", "inhibition": "0.46%"},
      {"smiles": "O=[N+]([O-])c1cc(S(=O)(=O)NCCc2ccccn2)ccc1Cl", "inhibition": "-5.27%"},
      {"smiles": "COc1cccc(OCC(=O)NCCS(=O)(=O)N2CCN(c3ccccc3)CC2)c1", "inhibition": "17.7%"},
      {"smiles": "CC(Sc1nncn1C)C(=O)Nc1cc(C(F)(F)F)ccc1N1CCOCC1", "note": "(stereo not given)", "inhibition": "-8.48%"},
      {"smiles": "CCCCC(NS(=O)(=O)c1ccc(C)cc1)C(=O)Oc1ccc2c3c(c(=O)oc2c1)CCC3", "note": "(stereo not given)", "inhibition": "69.9% (active)"},
      {"smiles": "COc1ccc(C(=O)Nc2c(N)nc(SCC(=O)Nc3ccc(C(C)=O)cc3)[nH]c2=O)cc1", "inhibition": "-11%"},
      {"smiles": "COc1ccc(NC(=O)CCCNC(=O)Cn2cnc3sc4c(c3c2=O)CCCC4)cc1OC", "inhibition": "-6.14%"},
      {"smiles": "O=C(Nc1cc(-c2nn(CC(=O)N3CCCCC3)c(=O)c3ccccc23)ccc1N1CCOCC1)c1ccc(Cl)cc1", "inhibition": "-10.6%"},
      {"smiles": "O=C(O)c1cccnc1Sc1ncnc2sc3c(c12)CCC3", "inhibition": "10.5%"},
      {"smiles": "O=S(=O)(Cc1cc(Sc2ccccc2)nc(-c2ccccc2)n1)c1ccccc1", "inhibition": "-3.96%"},
      {"smiles": "CCN(CCCNC(=O)c1ccc2c(c1)NC(=O)CN2C)c1cccc(C)c1", "inhibition": "71.7% (active)"},
      {"smiles": "COc1ccc(OC)c(CCNC(=O)CCn2ccc3cc(S(=O)(=O)N4CCCC4)ccc32)c1", "inhibition": "-2.42%"},
      {"smiles": "FC(F)(F)Oc1ccccc1C(c1nnnn1C1CCCCC1)N1CCN(C/C=C/c2ccccc2)CC1", "note": "(stereo not given)", "inhibition": "5.81%"},
      {"smiles": "O=C(NCCCN1CCN(Cc2ccccc2)CC1)C1CCN(S(=O)(=O)N2CCCC2)CC1", "inhibition": "-13%"},
      {"smiles": "CC(=O)c1c(C)[nH]c(C(=O)COC(=O)CCOc2ccc(C)cc2)c1C", "inhibition": "17.8%"},
      {"smiles": "COc1cccc(NC(=O)COC(=O)c2ccc3ccccc3n2)c1", "inhibition": "-23.3%"},
      {"smiles": "Cc1ccc(S(=O)(=O)Oc2ccc(/C=N/NC(=O)c3c(Cl)cnn3C)cc2)cc1", "inhibition": "-1.06%"},
      {"smiles": "O=C(Nc1ccc2c(c1)OCCO2)c1ccc(Cl)c(S(=O)(=O)N2CCCCC2)c1", "inhibition": "54.4% (active)"},
      {"smiles": "CN(C(=O)CN1C(=O)S/C(=C\\c2ccccc2F)C1=O)C1CCS(=O)(=O)C1", "note": "(stereo not given)", "inhibition": "6.08%"}
    ]}
  ]
}
